In PubChem BioAssay (NCATS):
Inconclusive results are not listed. Active and inactive are the calls of the source. Unless noted, calls come from the whole dose curve; as a rule, active = well fitted curve in the direction sought with a large enough effect; inconclusive = small, poorly fitted or top-dose-only effect, or another doubt; inactive = no such curve, though single readings can be large; an effect the other way counts as inactive or inconclusive.

How the values were obtained:
[1] = qHTS to identify inhibitors of the type 1 interferon - major histocompatibility complex class I in skeletal muscle: primary screen against the NCATS Mechanism Interrogation Plate v5.0 (MIPE) Libary (AID 1347411); note: nearly all actives have a fitted effect of over 65% in size; note: potency is the fitted concentration of half-maximal effect;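 for activity change, negative = inhibition: plate controls were vehicle for no effect and reference inhibitor for full effect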
Procedure, shortened: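 Seed engineered human myoblasts (HLA-B HiBit) in medium without dexamethasone containing 4 ng/ml IFN-beta; after 1 hr add compound titrations (top 46 uM final). Incubate 24 hrs at 37 C, lyse 10 min with HiBiT reagent, read luminescence.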

[2] = Primary qHTS for inhibitors of nuclear receptor binding SET domain protein 2 (NSD2) in an isogenic RCH-ACV NSD2 p.E1099K mutant (9B) (AID 1645876); note: nearly all actives have a fitted effect of over 70% in size; note: potency is the fitted concentration of half-maximal effect
[3] = Primary qHTS for inhibitors of nuclear receptor binding SET domain protein 2 (NSD2) in an RCH-ACV wild type WT cells (2C) (AID 1645877); note: nearly all actives have a fitted effect of over 70% in size; note: potency is the fitted concentration of half-maximal effect
[4] = target: Glutathione peroxidase 1 (Homo sapiens) (UniProt P07203); assay: Primary qHTS Assay for Inhibitors of Recombinant Selenoprotein Glutathione Peroxidase 1 (GPX1) (AID 1845191); note: nearly all actives have a fitted effect of over 65% in size
Procedure, shortened: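 NADPH consumption tracked by fluorescence at 340/450 nm between t=0 and t=15 min, room temperature. Final mix: 10 nM GPX1, 100 nM glutathione reductase, 1 mM GSH, 0.5 mM NADPH, 0.5 mM cumene hydroperoxide, 0.01% BSA; 30 min compound–enzyme preincubation.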

[5] = target: Phospholipid hydroperoxide glutathione peroxidase GPX4 (Homo sapiens) (UniProt P36969); assay: Primary qHTS Assay for Inhibitors of Recombinant Selenoprotein Glutathione Peroxidase 4 (GPX4) (AID 1845192); conditions: outcome: dose series up to 50 µM unless noted; note: nearly all actives have a fitted effect of over 65% in size; note: potency is the fitted concentration of half-maximal effect; for activity change, negative = inhibition: series mostly up to about 50 µM; % is set by controls: 0 for no effect and ±100 for the full control effect
Procedure, shortened: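 NADPH consumption followed by fluorescence at 340/450 nm, t=0 and after 15 min at room temperature. Reaction started with cumene hydroperoxide (0.5 mM final) after 30 min compound–GPX4 preincubation; final 200 nM GPX4, 100 nM GR, 1 mM GSH, 0.5 mM NADPH.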

[6] = qHTS drug screen for cell cycle checkpoint inhibitors in PARPi-resistant BRCA-mutant ovarian cancer cell lines. (AID 1963452; calls by dose curve); conditions: PEO1/OlaR viability, CellTiter-Glo luminescence, 96 h, stronger effect = lower value
Procedure, shortened: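 PEO1, PEO4 and PEO1/OlaR ovarian cancer cells, 600 per well, exposed 96 h at 37C to a dilution series. Viability read by CellTiter-Glo luminescence, normalized to DMSO and empty wells; activity summarized as Z-AUC.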

[7] = measured here: PEO1 parental Z-AUC

Phospholipid hydroperoxide glutathione peroxidase GPX4 (Homo sapiens), sequence (P36969 whole entry, looked up): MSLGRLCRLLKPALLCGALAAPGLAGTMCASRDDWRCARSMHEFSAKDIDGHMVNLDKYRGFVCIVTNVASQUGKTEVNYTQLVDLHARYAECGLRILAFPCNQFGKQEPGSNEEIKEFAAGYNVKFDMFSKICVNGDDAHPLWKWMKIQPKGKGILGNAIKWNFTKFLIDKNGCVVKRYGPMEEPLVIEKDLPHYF
Glutathione peroxidase 1 (Homo sapiens), sequence (P07203 whole entry, looked up): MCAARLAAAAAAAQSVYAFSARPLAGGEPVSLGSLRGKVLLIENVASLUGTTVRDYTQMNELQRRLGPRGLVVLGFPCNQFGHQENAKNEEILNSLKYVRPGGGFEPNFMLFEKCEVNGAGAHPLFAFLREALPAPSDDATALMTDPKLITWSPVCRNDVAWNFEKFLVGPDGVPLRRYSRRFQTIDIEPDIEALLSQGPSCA

Compound | Potency [1] | Potency [2] | Potency [3] | Potency [4] | Potency [5] | Z-AUC [6] | Z-AUC [6, 7] | Z-AUC ([6]; measured here: PEO4 Z-AUC) | activity change, negative = inhibition [1] | outcome [4] | activity change, negative = inhibition [5]
C=C1CCC[C@]2(C)C=C3OC(=O)C(C)=C3C[C@@H]12 | inactive | inactive | inactive | inactive | inactive | 0.206 (inactive) | -0.068 | -0.0438 | – | – | –
O=S(=O)(Nc1ccc(-c2cccnc2)c2cccnc12)c1cccc(C(F)(F)F)c1 | 8.29 µM (active) | 7.42 µM (active) | 7.42 µM (active) | inactive | inactive | 0.456 (inactive) | 0.0874 | 0.396 | – | – | –
Cc1cc(C)cc(Oc2ccc(CNC(=O)[C@H](C)N)cc2C)c1 | inactive | 18.6 µM (active) | 18.6 µM (active) | inactive | inactive | 1.6 (inactive) | 1.04 | 1.3 | – | – | –
CC(C)(C)C(=O)N1N=CC[C@H]1c1ccccc1 | inactive | inactive | inactive | inactive | inactive | -0.69 (inactive) | -0.909 | -0.663 | – | – | –
C[C@H](Nc1nc(N[C@H](C)C(F)(F)F)nc(-c2cccc(Cl)n2)n1)C(F)(F)F | inactive | inactive | inactive | inactive | inactive | -0.138 (inactive) | 0.592 | 0.804 | – | – | –
Nc1nccc2c1ncn2[C@@H]1C=C(CO)[C@@H](O)[C@H]1O | inactive | 0.209 µM (active) | 0.148 µM (active) | inactive | inactive | -0.397 (inactive) | -0.938 | -1.07 | – | – | –
Cc1ccc(NS(=O)(=O)c2ccc3c(c2)C2C=CCC2C(c2ccc(C(=O)O)cc2)N3)cc1C (configuration not stated) | inactive | inactive | inactive | inactive | 22.7 µM (active) | -0.665 (inactive) | -0.264 | -0.866 | – | – | –
Cc1c(NC(=O)c2cc(C(N)=O)nc3cc(F)ccc23)c(C(F)(F)F)nn1Cc1ccc(C(C)(C)C)cc1 | inactive | inactive | inactive | inactive | inactive | -0.453 (inactive) | -0.106 | 0.0379 | – | – | –
O=C(Nc1cnn2ccc(N3CCC[C@@H]3c3cc(F)ccc3F)nc12)N1CC[C@H](O)C1 | inactive | inactive | inactive | inactive | inactive | 1.28 (inactive) | 1.7 | 1.78 | – | – | –
CC(C)(O)c1coc(S(=O)(=O)NC(=O)Nc2c3c(cc4c2CCC4)CCC3)c1 | inactive | inactive | inactive | inactive | – | -0.755 (inactive) | -0.798 | -1 | – | – | –
Cc1cc(-c2cnn3c(NCC4CC(C)(O)C4)cc(Oc4cccnc4)nc23)ccc1C(=O)NC1CC1 (configuration not stated) | – | 0.148 µM (active) | 0.132 µM (active) | – | – | -0.227 (inactive) | 0.402 | -0.202 | -24.9% [at 5.1 µM] (inactive) | inactive [at 4.49 µM] | -10.8% [at 4.52 µM] (inactive)
CN[C@@H](C)C(=O)N[C@H](C(=O)N1CCC[C@H]1C(=O)Nc1sc(-c2ncco2)nc1-c1ccccc1)C1CCCCC1 | inactive | inactive | inactive | inactive | – | 1.87 (inactive) | 0.246 | 0.302 | – | – | –
O=C(O)c1ccccc1-c1ccc(/C=c2\sc3nc4cc(Br)cnc4n3c2=O)o1 | inactive | inactive | inactive | inactive | – | -0.492 (inactive) | -0.865 | -0.895 | – | – | –
Nc1nccc(-c2c(-c3ccc(F)cc3)ncn2C2CCN(Cc3ccon3)CC2)n1 | inactive | 7.42 µM (active) | 7.42 µM (active) | inactive | inactive | 0.042 (inactive) | 0.6 | 0.374 | – | – | –
Cc1cnc(NC(=O)c2cc(Oc3cnc(C(=O)N(C)C)nc3)c3cc(C)oc3c2)cn1 | inactive | inactive | inactive | inactive | inactive | -1.14 (inactive) | -0.452 | 0.0814 | – | – | –
